# In PubChem BioAssay:
# Activity calls are given as the source filed them.
# Experiments:
# [1] = anti-His antibody binders, primary screen, artefact control for SMM control protein annotation, biochemical, small-molecule microarray, 635 nm fluorescence (AID 1128); conditions: anti-His Alexa647 antibody binding, higher = more signal;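 note: score merges feature fluorescence with signal-to-noise for each printed compound spot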
# [2] = tested on: Human papillomavirus type 1a E7 protein (residues 1-88); assay: HPV1a E7 small-molecule binders, primary screen, biochemical, small-molecule microarray, residues 1-88, 635 nm (AID 1129); conditions: small-molecule microarray binding, fluorescence 635 nm; higher = more signal
# [3] = biological target: Focal adhesion kinase 1 (Homo sapiens) (UniProt Q05397); assay: small-molecule microarray binders of FAK, primary screen, biochemical, 635/667 nm fluorescence, BSA, DTT (AID 1130); conditions: PTK2 binding, 635 nm fluorescence, higher = more signal;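 note: composite of spot emission at 667 nm and signal to noise over triplicate slides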
# Sequence of Focal adhesion kinase 1 (Homo sapiens) (Q05397 whole entry, looked up): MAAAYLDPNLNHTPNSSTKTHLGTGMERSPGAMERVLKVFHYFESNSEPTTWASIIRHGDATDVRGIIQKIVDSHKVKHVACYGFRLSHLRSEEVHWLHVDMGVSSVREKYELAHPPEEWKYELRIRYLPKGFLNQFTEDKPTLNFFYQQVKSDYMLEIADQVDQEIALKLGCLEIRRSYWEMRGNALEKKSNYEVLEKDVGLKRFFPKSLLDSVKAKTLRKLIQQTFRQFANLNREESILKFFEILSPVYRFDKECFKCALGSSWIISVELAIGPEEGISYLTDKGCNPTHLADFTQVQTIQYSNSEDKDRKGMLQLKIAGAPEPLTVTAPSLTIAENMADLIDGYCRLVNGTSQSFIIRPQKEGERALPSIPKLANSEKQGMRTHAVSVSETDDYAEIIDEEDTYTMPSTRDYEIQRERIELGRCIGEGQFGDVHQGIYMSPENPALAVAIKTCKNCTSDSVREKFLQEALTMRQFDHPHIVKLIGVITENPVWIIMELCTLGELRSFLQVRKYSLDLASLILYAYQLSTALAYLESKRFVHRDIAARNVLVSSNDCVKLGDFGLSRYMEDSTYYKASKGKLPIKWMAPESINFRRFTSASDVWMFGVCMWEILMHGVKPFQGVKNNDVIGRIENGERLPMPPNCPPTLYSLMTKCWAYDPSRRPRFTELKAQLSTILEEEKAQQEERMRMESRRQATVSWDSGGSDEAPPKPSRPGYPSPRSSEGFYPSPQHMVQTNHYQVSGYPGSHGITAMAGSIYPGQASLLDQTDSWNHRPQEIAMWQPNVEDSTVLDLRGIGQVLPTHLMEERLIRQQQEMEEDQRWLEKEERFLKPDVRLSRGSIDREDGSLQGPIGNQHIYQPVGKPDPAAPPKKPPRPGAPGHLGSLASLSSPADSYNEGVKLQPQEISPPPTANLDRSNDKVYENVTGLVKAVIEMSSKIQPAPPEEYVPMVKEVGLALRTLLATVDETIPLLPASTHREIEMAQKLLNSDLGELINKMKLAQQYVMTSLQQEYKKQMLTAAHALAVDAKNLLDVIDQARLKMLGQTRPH
# [4] = tested on: Fibrinogen (Alexa647-labelled); assay: fibrinogen binders on compound microarrays, profiling panel, artefact control for SMM control-protein annotation, biochemical, small-molecule microarray, 635/667 nm fluorescence (AID 1131); conditions: fibrinogen-A647 binding fluorescence, higher = more signal;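 note: z-score merges 667 nm fluorescence with per-spot signal-to-noise over triplicate slides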
# [5] = biological target: Follistatin (Homo sapiens) (UniProt P19883); assay: follistatin binders on small-molecule microarrays, primary screen, biochemical, small-molecule microarray, 635/667 nm fluorescence (AID 1132); conditions: FST binding, 635 nm fluorescence, higher = more signal
# Sequence of Follistatin (Homo sapiens) (P19883 whole entry, looked up): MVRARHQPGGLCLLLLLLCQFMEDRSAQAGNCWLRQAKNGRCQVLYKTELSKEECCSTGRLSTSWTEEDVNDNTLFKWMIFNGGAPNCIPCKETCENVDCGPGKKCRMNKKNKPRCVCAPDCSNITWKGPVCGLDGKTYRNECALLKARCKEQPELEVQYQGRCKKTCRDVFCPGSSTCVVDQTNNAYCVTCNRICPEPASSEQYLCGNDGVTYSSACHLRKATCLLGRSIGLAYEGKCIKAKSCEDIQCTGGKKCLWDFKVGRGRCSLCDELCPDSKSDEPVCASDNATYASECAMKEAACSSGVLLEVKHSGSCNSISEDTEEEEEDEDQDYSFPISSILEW
# [6] = biological target: Fibroblast growth factor 2 (Homo sapiens) (UniProt P09038); assay: FGF2 binders on small-molecule microarrays, primary screen, biochemical, small-molecule microarray, 635/667 nm fluorescence (AID 1133); conditions: small-molecule microarray binding, FGF2, fluorescence 635/667; higher = more signal
# Sequence of Fibroblast growth factor 2 (Homo sapiens) (P09038 whole entry, looked up): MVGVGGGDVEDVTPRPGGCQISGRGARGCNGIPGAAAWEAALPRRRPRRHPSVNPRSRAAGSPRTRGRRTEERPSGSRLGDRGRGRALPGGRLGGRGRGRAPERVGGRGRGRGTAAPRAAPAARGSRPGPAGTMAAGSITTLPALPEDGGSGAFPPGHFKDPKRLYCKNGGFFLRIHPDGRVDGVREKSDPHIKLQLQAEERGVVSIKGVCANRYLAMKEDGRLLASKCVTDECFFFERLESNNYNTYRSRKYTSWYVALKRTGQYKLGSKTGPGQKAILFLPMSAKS
# [7] = mitochondrial membrane potential change in A549 cells, profiling panel, cell-based, JC-1 fluorescence, basal, 24 h, 100 nL (AID 1138); conditions: higher = more signal;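 note: A549 lung adenocarcinoma cells under basal conditions with no added stimulus; test concentration not given here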
# Lefty1 = Lefty1 binders on small-molecule microarrays, primary screen, biochemical, small-molecule microarray, 635/667 nm fluorescence (AID 1139); conditions: small-molecule microarray binding, fluorescence 635/667; higher = more signal
# [8] = tested on: wheat germ agglutinin (Triticum aestivum), Alexa647-labelled; assay: wheat germ agglutinin binders on compound microarrays, profiling panel, artefact control for SMM control-protein annotation, biochemical, small-molecule microarray, 635/667 nm fluorescence (AID 1140); conditions: WGA-A647 binding, 635 nm fluorescence, higher = more signal;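 note: score merges 667 nm feature emission with signal to noise over triplicate slides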
# [9] = biological target: Luciferin 4-monooxygenase (Photinus pyralis) (UniProt P08659); assay: firefly luciferase enzyme inhibitors, primary screen, biochemical, luminescence, purified enzyme, 2006 set (AID 1141); conditions: SteadyGlo luminescence, 30 min, higher = more signal, called active from +8 up or from −8 down;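 note: cell-free assay with purified firefly luciferase at 100 ng per well in PBS; test concentration not given here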
# Sequence of Luciferin 4-monooxygenase (Photinus pyralis) (P08659 whole entry, looked up): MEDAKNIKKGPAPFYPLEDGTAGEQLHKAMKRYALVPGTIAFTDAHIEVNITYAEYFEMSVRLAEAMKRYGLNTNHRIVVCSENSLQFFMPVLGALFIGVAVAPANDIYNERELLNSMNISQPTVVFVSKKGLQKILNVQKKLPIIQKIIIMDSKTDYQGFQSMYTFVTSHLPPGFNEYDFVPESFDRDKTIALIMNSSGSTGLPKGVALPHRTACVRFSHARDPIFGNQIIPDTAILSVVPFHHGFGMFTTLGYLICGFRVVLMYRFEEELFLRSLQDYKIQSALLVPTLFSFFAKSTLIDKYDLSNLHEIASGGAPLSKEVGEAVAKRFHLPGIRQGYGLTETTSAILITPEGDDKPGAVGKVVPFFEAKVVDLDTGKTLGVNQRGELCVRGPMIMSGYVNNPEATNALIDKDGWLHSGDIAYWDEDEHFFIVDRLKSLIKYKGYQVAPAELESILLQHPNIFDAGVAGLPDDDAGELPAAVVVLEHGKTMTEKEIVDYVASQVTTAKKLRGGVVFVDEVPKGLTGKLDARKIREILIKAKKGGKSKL
Structure (SMILES),composite z-score [1],composite z-score [2],composite z-score [3],composite z-score [4],composite z-score [5],composite z-score [6],z-score [7],composite z-score (Lefty1),composite z-score [8],z-score [9]
COC(=O)[C@@]1(Cc2ccc(OC)cc2)[C@H]2c3cc(C(=O)N4CCCC4)n(Cc4ccc(C)c(F)c4F)c3C[C@H]2CN1C(=O)c1ccccc1,1.39,1.27,1.32,0.97,0.884,-0.294,1.41,-0.161,1.32,1.44 (inactive)
C=CCN1C(=O)[C@]2(O[C@H](CCn3cc([C@H](O)c4ccccc4)nn3)[C@@H]([Si](C)(C)c3ccc(OC)cc3)[C@@H]2C)c2ccccc21,-0.435,-0.723,-0.458,-1.07,-0.696,-0.403,-0.156,-0.581,0.417,0.184 (inactive)
COc1cc2c(cc1OC)CN(C(=O)[C@H]1[C@@H]3C(=O)O[C@@H](c4ccccc4)[C@@H](c4ccccc4)N3[C@@H](c3ccc(O)cc3)[C@]13C(=O)Nc1ccc(C#CCCO)cc13)CC2,1.31,1.21,0.055,0.807,1.12,0.0827,-0.824,0.0938,0.943,1.1 (inactive)
Cc1ccccc1C(O)C1C=CC2C(=O)N(c3ccccc3)C(=O)C2N1Nc1ccc(C(C)C)cc1 (stereo not given),0.0147,1.14,0.655,0.997,1.02,-0.144,-0.504,0.383,0.882,-0.263 (inactive)
COc1ccc(CCNC(=O)[C@@]2(Sc3ccc(C)cc3)CC(=O)N(C3Cc4ccccc4C3)[C@@H]2c2ccc(CO)cc2I)cc1,1.13,0.255,0.235,-0.716,-0.816,-0.944,1.43,-1.04,-0.176,-0.704 (inactive)
CCOC(=O)C1=CC[C@@H](c2ccccc2)N(S(=O)(=O)c2ccc(C)cc2)[C@H]1c1ccccc1C,0.109,0.893,0.0769,0.394,0.74,0.545,1.86,0.384,0.406,2.49 (inactive)
COC(=O)[C@@]1(Cc2ccc(OC)cc2)[C@@H]2C(=CC(=O)[C@H]2CC(=O)C(=O)N2CCCC2)CN1C(=O)c1ccccc1,1.47,0.882,0.528,0.802,-0.0125,-0.322,1.55,-0.319,0.357,0.826 (inactive)
CC(C)[Si]1(C(C)C)O[C@@H](c2ccccc2)c2cc(-c3ccc(-c4ccc(Cl)c(Cl)c4)o3)nc(-c3ccccc3)c21,2.46,0.361,-0.289,0.291,-0.139,0.0622,-0.133,-0.0995,0.533,-0.266 (inactive)
COC(=O)C[C@H]1O[C@]2(C(=O)N(C)c3ccccc32)[C@@H](C)[C@@H]1[Si](C)(C)F,0.0783,0.608,0.26,0.209,1.18,2.03,0.435,1.33,-0.0572,-1.82 (inactive)
CCCC[C@@H]1C[C@H]1[C@@H](NC(=O)c1ccco1)c1ccc(-c2ccccc2)cc1,0.633,0.665,0.218,-0.275,0.038,-0.199,-1.12,-0.0072,0.124,1.01 (inactive)
COc1ccc([Si](C)(C)[C@H]2[C@H](CCO)O[C@@]3(C(=O)N(Cc4ccc(N(C=O)c5ccccc5)cc4)c4ccccc43)[C@@H]2C)cc1,0.841,0.179,0.114,-0.568,0.191,-0.408,0.357,0.151,0.655,0.221 (inactive)
CCCC[C@H]1OB(O)C[C@H]2C1=C(COC)C[C@H]1C(=O)N(C)C(=O)[C@H]12,0.415,-0.292,0.18,0.144,0.824,0.846,0.145,0.896,0.631,-0.656 (inactive)
CCOC(=O)C[C@H]1[C@H](OC(=O)c2ccc(C(=O)c3ccccc3)cc2)[C@@H](NC(=O)c2ccc3ccccc3n2)c2cc(OCCCO)ccc2N1C(=O)c1ccccc1,-0.0053,0.924,0.0305,0.807,0.559,0.674,0.332,1.63,0.761,0.393 (inactive)
CN1C(=O)C2C=CC(C(O)c3ccco3)N(Nc3ccccc3)C2C1=O (stereo not given),1.72,0.103,-0.0653,0.822,0.861,0.33,0.207,0.332,0.594,0.0206 (inactive)
C=C(CCCC)C(=O)CC[C@@H](OC(=O)c1ccccc1-c1ccccc1C(=O)O)c1ccc(OCCO)cc1,-0.54,0.0862,-0.72,-0.277,1.42,1.37,0.118,0.797,0.427,-2.06 (inactive)
NC(=O)[C@@H]1[C@H]2C(=O)O[C@H](c3ccccc3)[C@H](c3ccccc3)N2[C@H](c2ccc(O)cc2)[C@@]12C(=O)Nc1ccccc12,-0.393,-0.507,0.119,-0.538,-0.5,-1.17,-1.11,-0.827,0.156,-0.366 (inactive)
[N-]=[N+]=NCc1ccccc1[C@@H]1OC(c2ccc(OCCCO)cc2)=N[C@]1(Cc1ccccc1)C(N)=O,0.888,1.25,1.22,1.06,1.28,0.0766,0.199,0.186,1.06,-0.0322 (inactive)

Structure (SMILES),composite z-score [1],composite z-score [2],composite z-score [3],composite z-score [4],composite z-score [5],composite z-score [6],z-score [7],composite z-score (Lefty1),composite z-score [8],z-score [9]
[N-]=[N+]=Nc1ccccc1[C@H]1OC(c2ccc(OCCCO)cc2)=N[C@@]1(CCS(=O)(=O)c1ccccc1)C(N)=O,2.95,1.22,0.26,0.938,0.794,0.0263,0.118,-0.142,1.21,-6.6 (inactive)
C[N+](C)(C)CCCCNC(=O)[C@@H]1C[C@@H]2C(=O)N[C@@H](Cc3ccccc3)C(=O)N2[C@@H]1c1cccc(OCCO)c1,3.38,-0.636,-0.449,-1.23,1.32,1.55,1.21,0.245,-1.02,-1.75 (inactive)
COc1cc(C(O)C2C=CC3C(=O)NC(=O)C3N2Nc2ccccn2)cc(OC)c1OC (stereo not given),1.26,0.852,0.184,0.764,0.169,0.158,0.623,-0.188,0.0705,-0.0958 (inactive)
COc1cc2c(cc1OC)CN(C(=O)[C@@H]1[C@H]3C(=O)O[C@H](c4ccccc4)[C@H](c4ccccc4)N3[C@H](c3ccccc3OCCO)[C@@]13C(=O)Nc1ccc(C#CCCO)cc13)CC2,1.94,1.15,0.222,0.966,1.27,0.409,-0.426,0.904,0.988,-0.785 (inactive)
C=CCN1C(=O)[C@]2(O[C@H](CCn3cc([C@H](O)c4ccccc4)nn3)[C@@H]([Si](C)(C)c3ccc(OC)cc3)[C@@H]2C)c2cc(N3CCC3=O)ccc21,0.211,1.16,0.309,-0.713,1.28,0.792,1.37,1.2,0.386,0.114 (inactive)
COC(=O)[C@@]1(Cc2ccc(OC)cc2)[C@H]2c3cc(C(=O)N4CCCC4)n(CCN4CNCC4=O)c3C[C@H]2CN1C(=O)c1ccccc1,3.25,1.16,1.06,0.326,-1.02,-0.48,-0.0456,-0.899,0.949,-0.119 (inactive)
CC1CC/C=C\[C@H]2OC34C=CCN(C(C)(C)C)C(=O)[C@H]3N(C(C)CO)C(=O)[C@@H]4C2C(=O)O1 (stereo not given in full),-1.63,-2.07,-0.9,-2.02,-0.397,-0.121,0.348,-0.248,-1.61,-0.694 (inactive)
COc1ccc(/C=C/C=O)cc1,0.0874,-0.238,-0.0113,-1.76,0.853,0.138,0.769,0.321,-0.367,-0.756 (inactive)
CO[C@H]1O[C@H](CO)[C@@H](OC(=O)Nc2cccc(F)c2)[C@H](OC(=O)Nc2ccccc2)[C@@H]1OC(=O)Nc1ccccc1,1.16,1.22,0.919,0.973,0.518,0.843,0.0874,-0.105,1.27,0.0107 (inactive)
COC(=O)C(CC#Cc1ccc2c(c1)[C@]1(C(=O)N2)[C@H](c2ccc(OCCO)cc2)N2[C@H](c3ccccc3)[C@H](c3ccccc3)OC(=O)[C@H]2[C@@H]1C(=O)Nc1nc2ccccc2s1)C(=O)OC,1.6,1.23,0.633,0.998,0.989,0.408,-2.05,0.417,0.638,-0.877 (inactive)
CN1C(=O)C2C=CC(C(O)C#Cc3ccccc3)N(N3CCCCC3)C2C1=O (stereo not given),2.14,0.392,-0.381,0.933,0.718,0.756,0.534,-0.418,1.3,-1.69 (inactive)
CCCc1cc2c(n1Cc1cc(F)cc(F)c1)C(C)C1CN(C(=O)c3ccccc3)C(C)(C(=O)OC)C21 (stereo not given),2.15,1.24,2.09,0.982,0.542,-0.48,1.24,-0.311,1.01,-1.15 (inactive)
O=C(NCCN1CCOCC1)[C@@H]1c2ccccc2C(=O)N(C2CCCCC2)[C@H]1c1ccc(CO)cc1,0.166,0.0657,-0.0962,0.74,0.0603,-0.59,2.27,-0.0981,-0.403,-0.293 (inactive)
NCCCCCCNC(=O)[C@@H]1C[C@@H]2C(=O)NCC(=O)N2[C@@H]1c1ccc(O)cc1,1.2,1.14,0.183,0.971,1.46,1.62,-0.614,1.63,0.846,1.14 (inactive)
CC(C)N1C(=O)c2ccccc2[C@](C)(C(=O)NCCN2CCOCC2)[C@@H]1c1ccc(CO)cc1,-0.293,-0.0941,0.356,-0.726,0.897,-0.574,-0.662,-0.117,-0.489,-0.265 (inactive)
C=C[C@H](C)[C@@H](OC(=O)Nc1ccc(OC)cc1)c1ccc(O)c2ccccc12,0.965,0.0812,-0.603,-0.95,0.999,0.0495,-1.64,1.04,-0.235,-5.17 (inactive)
